Measured values from PubChem BioAssay AID1445 (SRMLSC, 2008).
The whole screen tested about 220,000 compounds, of which about 910 (0.41%) were called active. The sample holds actives, similar compounds and a random draw of the others, so the mix is not that of the screen.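 How the source made its calls: active means primary inhibition above the hit cutoff, then over 50% inhibition at one or more dose response concentrations (cut at about 23% in these data, passing the limit was not always enough); inconclusive means conflicting primary data, or primary hits not chosen for dose response; inactive means low primary inhibition, or under 50% at every dose.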 Measured potencies and affinities stand elsewhere.

Molecular target: Aminopeptidase N (Plasmodium falciparum (isolate 3D7)) (UniProt O96935)
Sequence (O96935 whole entry, looked up): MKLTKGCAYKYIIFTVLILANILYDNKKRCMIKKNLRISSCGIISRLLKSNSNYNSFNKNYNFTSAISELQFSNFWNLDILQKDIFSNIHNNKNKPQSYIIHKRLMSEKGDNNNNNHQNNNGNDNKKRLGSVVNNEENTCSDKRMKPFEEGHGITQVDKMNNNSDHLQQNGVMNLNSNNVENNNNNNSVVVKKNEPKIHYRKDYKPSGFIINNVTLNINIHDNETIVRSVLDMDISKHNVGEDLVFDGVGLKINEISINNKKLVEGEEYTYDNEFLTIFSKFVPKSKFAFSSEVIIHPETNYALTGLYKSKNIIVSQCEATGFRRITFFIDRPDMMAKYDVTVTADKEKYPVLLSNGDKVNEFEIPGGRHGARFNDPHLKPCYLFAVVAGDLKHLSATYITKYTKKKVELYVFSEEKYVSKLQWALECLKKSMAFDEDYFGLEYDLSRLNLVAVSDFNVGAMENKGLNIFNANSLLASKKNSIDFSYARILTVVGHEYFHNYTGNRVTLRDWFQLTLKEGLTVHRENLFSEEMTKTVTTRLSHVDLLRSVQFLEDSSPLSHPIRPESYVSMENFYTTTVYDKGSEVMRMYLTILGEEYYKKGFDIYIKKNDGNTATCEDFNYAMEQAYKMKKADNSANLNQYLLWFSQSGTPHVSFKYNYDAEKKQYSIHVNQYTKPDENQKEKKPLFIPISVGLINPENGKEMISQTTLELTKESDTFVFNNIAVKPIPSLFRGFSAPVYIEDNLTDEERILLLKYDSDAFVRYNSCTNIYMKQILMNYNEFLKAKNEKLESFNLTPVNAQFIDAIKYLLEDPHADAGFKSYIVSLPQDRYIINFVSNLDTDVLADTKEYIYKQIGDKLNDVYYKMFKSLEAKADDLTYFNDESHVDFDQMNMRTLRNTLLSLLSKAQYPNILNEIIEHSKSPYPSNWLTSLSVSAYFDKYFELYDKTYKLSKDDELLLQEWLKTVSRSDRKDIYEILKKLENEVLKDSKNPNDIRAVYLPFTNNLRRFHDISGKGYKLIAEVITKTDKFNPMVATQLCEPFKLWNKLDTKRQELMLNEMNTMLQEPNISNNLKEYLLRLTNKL
Test: P. falciparum M1AAP inhibitors, biochemical, fluorogenic H-Leu-NHMec substrate, 1536-well (AID 1445);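 further: plate controls were DMSO full reaction for no effect and no enzyme background for full effect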
Details: recombinant M1AAP, H-Leu-NHMec fluorogenic kinetic assay; at 30 µM, stronger effect = higher value unless noted

Structure (SMILES)	inhibition
CN(C)CCCNc1oc(-c2ccccc2)nc1C#N	5.83% (inactive)
CC(C)NC(=S)N(C)C1(c2ccccc2Cl)CCCCC1=O (stereo not drawn)	2.06% (inactive)
CSc1nnc(-c2cc[n+](C)cc2)n1CCO	-2.01% (inactive)
Cc1nc(N)sc1C(=O)N/N=C/c1ccccc1[N+](=O)[O-]	5.94% (inactive)
N#C/C(=N\Nc1ccccc1)C(=N)N1CCCCC1	-1.69% (inactive)
CC(=O)Nc1ccc(S(=O)(=O)Nc2nc3ccccc3nc2Nc2ccc(O)cc2)cc1	29.4% (inactive)
O=C1/C(=C/C=C/c2ccco2)SC(=S)N1c1ccc(O)cc1	15.5% (inactive)
COc1ccc(-n2ncc(N(C)n3cccc3)c(Cl)c2=O)cc1	4.45% (inactive)
O=C(Nc1ccccc1Cl)c1ccc2c(c1)N(Cc1ccc(F)cc1)C(=O)CS2=O (stereo not drawn)	3.24% (inactive)
Cc1cccc(NC(=O)CN2C(=O)COc3ccc(Cl)cc32)c1C	0.78% (inactive)
CCOCc1nnc(NC(=O)c2ccc(NC(C)=O)cc2)s1	1.45% (inactive)
Cc1ccc(NC(NC(=O)c2ccccc2[N+](=O)[O-])C(Cl)(Cl)Cl)cc1 (stereo not drawn)	7.36% (inactive)
CSCCC(C(=O)Nc1ccc2c(c1)OCO2)N1C(=O)c2ccccc2C1=O (stereo not drawn)	4.81% (inactive)
COc1ccccc1N=Cc1nc(-c2ccccc2)oc1OC(C)=O	19.1% (inactive)
CCCNC(=O)C1CCN(S(=O)(=O)c2ccc(Br)cc2)CC1	0.41% (inactive)
CCN(CC)c1ccc(NC(=O)c2cccnc2)c(C)c1	3.17% (inactive)
COc1ccc(/C=N/NC(=O)C(Cc2c[nH]c3ccccc23)NC(=O)OCC(C)C)cc1[N+](=O)[O-] (stereo not drawn)	3.34% (inactive)
CCOc1ccccc1NC(=O)/C(C#N)=C/c1c(C)nn(-c2ccccc2)c1Cl	4.31% (inactive)
CC(C)C(=O)N1CCC(CN=CC2=C(O)CC(C)(C)CC2=O)CC1	6.11% (inactive)
COc1ccc(C2OC(=O)CC2C(=O)NCc2ccc(Cl)cc2)cc1OC (stereo not drawn)	-0.93% (inactive)
O=C(Nc1ccncc1)Nc1ccccn1	3.11% (inactive)
Cc1ccc2nc(N3C(=O)C(O)=C(C(=O)c4ccco4)C3c3cccs3)sc2c1 (stereo not drawn)	27.4% (active)
COC(C[C@@H](O)CC(=O)[C@@H](C)OCc1ccccc1)OC	-6.94% (inactive)
Cc1nnc2n1NC(c1ccc(Cl)cc1)C(C(=O)N(C)C1CCCCC1)S2 (stereo not drawn)	14.7% (inactive)

Structure (SMILES)	inhibition
CC(C)(C)c1ccc(C(=O)NNC(=O)c2ccc(Cl)cc2)cc1	0.45% (inactive)
CC(=O)Nc1ccc(S(=O)(=O)N2CCC(NC(=O)C(Cc3cccn3C)NC(C)=O)CC2)cc1 (stereo not drawn)	-2.05% (inactive)
CCc1cccc(CC)c1NC(=O)c1ccc(-n2cncn2)nc1	3.55% (inactive)
Cc1ccc(S(=O)(=O)Nc2ccccn2)cc1[N+](=O)[O-]	2.61% (inactive)
CCCCc1nc(NCCNC(=O)c2ccccc2)c(C#N)c2c1CSC(C)(C)C2	24.4% (active)
CC1(NC(=S)NCCCCCCNC(=S)NC2(C)CCS(=O)(=O)C2)CCS(=O)(=O)C1 (stereo not drawn)	-1.81% (inactive)
O=C(/C=C\c1ccccc1OC(=O)c1ccccc1F)c1cc2ccccc2o1	6.93% (inactive)
O=C(NC1CCCCC1)N1CCN(C(=O)c2ccco2)CC1	-0.86% (inactive)
COC(=O)c1c(NC(=O)COC(=O)c2ccccc2O)sc2c1CCCCC2	2.42% (inactive)
O=C(O)CCC(=O)N1N=C(c2ccc(Br)cc2)CC1c1cccs1 (stereo not drawn)	7.55% (inactive)
Cc1ccc(N2C(=O)c3ccccc3C2=O)cc1C	2.18% (inactive)
Cc1[nH]c2ccccc2c1CCNC(=O)CCC(=O)c1ccccc1	0.77% (inactive)
Cc1ccc2c(c1)-c1c(cnn1CC(=O)N1CCCN(Cc3ccccc3F)C1)CO2	26.4% (active)
Cc1ccc(C2=NN(C(=O)CCC(=O)O)C(c3cccs3)C2)cc1 (stereo not drawn)	-2.92% (inactive)
COc1ccc(NC(=O)c2ccc(-c3ccccc3Cl)o2)cc1	2.03% (inactive)
CCCn1c(N2CCN(C)CC2)nc2c1c(=O)[nH]c(=O)n2C	-4.63% (inactive)
O=C1C(C=Nc2ccccc2O)=C(O)c2ccccc21	20.6% (inactive)
CNC(=S)N/N=C(\C)c1ccc2c(c1)OCO2	6.47% (inactive)
Cc1nc2c(c(=O)c3ccccc3n2C)c(=O)n1C1CCCCCC1	-1.82% (inactive)
C/C(=N\NC(=O)COc1cccc(Cl)c1)c1ccc2c(c1)OCCO2	3.02% (inactive)
O=C(O)C(c1ccccc1)C1(O)CCCC1 (stereo not drawn)	16.5% (inactive)
CC1=CC2=NC(=O)CC(C)(C(=O)N(CC(=O)NC(C)C)C3CCCC3)N2C=C1 (stereo not drawn)	1.08% (inactive)
Nc1nc(SCC(=O)Nc2cc(-c3ccccc3)nn2-c2ccccc2)n[nH]1	26.4% (active)
COC(=O)c1cc(O)c(O)c(O)c1	6.36% (inactive)

Structure (SMILES)	inhibition
COc1ccc(NC(=O)C2C3C=CC(C3)C2C(=O)NCc2ccccn2)c(OC)c1 (stereo not drawn)	25.6% (active)
CS(=O)(=O)N(Cc1ccc(C(=O)NC2CCCCC2O)cc1)c1ccccc1 (stereo not drawn)	4.69% (inactive)
COc1cc(C(=O)Nc2ccc(S(=O)(=O)Nc3ncccn3)cc2)c([N+](=O)[O-])cc1OC	1.81% (inactive)
Cc1ccc(S(=O)(=O)N(Cc2cc3cc4c(cc3[nH]c2=O)OCCO4)CC2CCCO2)cc1 (stereo not drawn)	8.8% (inactive)
O=C(Nc1ccccc1N1CCOCC1)c1ccccc1NS(=O)(=O)c1ccc(F)c(F)c1	5.56% (inactive)
CC1=NN(C(=O)Cc2ccc([N+](=O)[O-])cc2)C(O)(c2cccnc2)C1 (stereo not drawn)	7.72% (inactive)
CCCCc1cc(=O)oc2c(CN3CCCC3)c(O)c(Cl)cc12	13.1% (inactive)
Cc1ccc2c(c1)-c1c(cnn1CC(=O)O)CO2	0.53% (inactive)
COc1cccc(C2c3c(-c4ccccc4)n[nH]c3C(=O)N2c2ccc(C(=O)O)cc2)c1 (stereo not drawn)	8% (inactive)
CCc1ccc(N2CC(C(=O)Nc3cc(C)ccc3F)CC2=O)cc1 (stereo not drawn)	1.79% (inactive)
CCOc1ccc(N2C(=O)c3ccccc3C2=O)cc1	-0.53% (inactive)
COc1ccc(NS(=O)(=O)c2cccc(Cl)c2)cc1S(=O)(=O)N1CCCCC1	1.83% (inactive)
CCOc1ccc(N(CC(=O)Nc2ccccc2C(=O)NCc2ccco2)S(C)(=O)=O)cc1	23.4% (active)
O=C(CNC(=O)c1ccncc1)N/N=C/c1cc(Br)ccc1OCc1ccccc1	5.07% (inactive)
O=C(/C=C/c1cccs1)NC(=S)Nc1ccccc1	22% (inactive)
Cc1ccc(O)c(-c2cc(C(=O)Nc3ccc(S(=O)(=O)Nc4nccc(C)n4)cc3)[nH]n2)c1	5.6% (inactive)
COc1cc(/C=N/NC(=O)Cc2c[nH]c3ccccc23)cc(OC)c1OC	8.03% (inactive)
CC1=NOC(=O)/C1=C/c1ccc(-c2ccc(Cl)cc2)o1	5.39% (inactive)
Cc1ccccc1C(=O)N1CCN(c2ccc(NC(=O)c3cccnc3)cc2)CC1	1.42% (inactive)
O=C(c1ccccc1F)N1CCN=C1c1ccccc1	6.9% (inactive)
Cc1oc2c(CN3CCCC3)c(O)ccc2c(=O)c1-c1ccccc1	9.3% (inactive)
O=C(NC1CCCC1)C1CCC(=O)N1C1CCCC1 (stereo not drawn)	6.41% (inactive)
c1ccc(Nc2nc(N3CCCCC3)nc(N3CCCCC3)n2)cc1	2.1% (inactive)
O=C(Nn1cc(C(=O)Nc2ccc(F)cc2F)c2ccccc2c1=O)c1cnccn1	5.45% (inactive)

Structure (SMILES)	inhibition
CC(=O)c1sc(NC(=O)CCCOc2ccc(Cl)cc2)nc1C	-3.27% (inactive)
COc1cc(/C=C2\SC(=S)N(NS(=O)(=O)c3ccccc3)C2=O)cc(OC)c1OC	20% (inactive)
O=C1NC(=S)S/C1=C\c1coc2ccccc2c1=O	14.4% (inactive)
CCc1nc2sc3c(c2c(=O)n1N)CC(C)(C)OC3	-0.3% (inactive)
Nc1nonc1C(=O)N/N=C/c1ccncc1	9.52% (inactive)
O=C(Cc1cccs1)Nn1c(Cc2cccs2)nc2ccccc2c1=O	10.8% (inactive)
CC(c1ccccc1)N1C(=O)c2ccccc2C1O (stereo not drawn)	0.46% (inactive)
CC(=O)NC(=S)Nc1ccc([N+](=O)[O-])cc1C	3.35% (inactive)
Cc1ccc(C(C(=O)NC2CCCC2)N(Cc2cccs2)C(=O)c2csnn2)o1 (stereo not drawn)	7.36% (inactive)
CC(=O)Nc1ccc(Nc2cc(-c3ccccc3)nc3ncnn23)cc1	1.24% (inactive)
Cc1ccc(NS(=O)(=O)Cc2ccccc2)nc1	5.38% (inactive)
Oc1ccc(Cl)cc1N=Cc1sc2ccccc2c1Cl	21% (inactive)
N=c1c(C(=O)NCc2ccco2)cc2c(=O)n3ccccc3nc2n1CCc1ccccc1	9.03% (inactive)
Cc1ccc(S(=O)(=O)N2C(=O)/C(=C3\SC(=S)NC3=O)c3ccccc32)cc1	16.8% (inactive)
CCCn1c(SCC(=O)Nc2cccc(S(=O)(=O)N(C)C)c2)nc2ccccc2c1=O	6.03% (inactive)
COc1cccc(C2=NN(C(=O)CCCC(=O)O)C(c3cccs3)C2)c1 (stereo not drawn)	2.4% (inactive)
CC1(C)N=C(N)N=C(N)N1c1ccc(OCCCOc2ccccc2)c(Cl)c1	-0.74% (inactive)
CCCc1cc(=O)[nH]c(Nc2cc(OC)ccc2OC)n1	-0.31% (inactive)
COc1cccc(NC(=O)C2CCCN(S(=O)(=O)c3cccc4cccnc34)C2)c1 (stereo not drawn)	4.01% (inactive)
Cc1ccc(NC2=C(Cl)C(=O)OC2OC(=O)c2ccco2)cc1C (stereo not drawn)	5.26% (inactive)
CCOC(=O)N1CCN(C(=O)c2ccc3c(c2)ncn3C2CCCC2)CC1	2.32% (inactive)
